Source: PubChem BioAssay
BoNT-A LC inh2 = inhibitors of Botulinum neurotoxin A light chain protease; multiplex microsphere protease substrate cleavage, flow cytometry; inhibition, % at 10 µM; actives 0.17% (n = 360,000)
Anthrax LF prot = inhibitors of Bacillus anthracis lethal factor protease. multiplex microsphere protease cleavage assay, LF. actives 0.12% (n = 360,000). P15917. AID 588501. inhibition, % at 10 µM
MazF activator = increases E. coli MazEF RNase cleavage of RNA; FAM/BHQ RNA-DNA oligo cleavage fluorescence, 5 h; activation, % at 20 µM; actives 0.32% (n = 350,000); in the data active = activation above about 50%
Target sequence (P0AE70 whole entry, looked up): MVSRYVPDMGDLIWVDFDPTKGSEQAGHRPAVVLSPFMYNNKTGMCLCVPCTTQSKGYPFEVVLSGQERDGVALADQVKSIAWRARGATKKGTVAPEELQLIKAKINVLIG
Bead autofluor = counter-screen for toxin protease inhibitors: compound fluorescence; compound autofluorescence counterscreen, microsphere flow cytometry; stronger effect = higher value; fluorescence intensity (concentration not given with the values); actives 3.1% (n = 360,000); in the data active = fluorescence intensity above about 16000; inconclusive = no clear call, values can overlap the other calls
BoNT-F LC inh = BoNT F light chain protease inhibition | Multiplex microsphere protease cleavage assay, flow cytometry | inhibition, % at 10 µM | actives 0.22% (n = 360,000) | AID 588497; in the data active = inhibition above about 35%, passing the limit was not always enough; inconclusive = no clear call, values can overlap the other calls
Large screens that a line does not name were inactive. In the library only some 3.7% were active in any assay of this set; here they are far more common. Cut-off read from the data, not from the text of the source, unless noted: active = inhibition above about 30%; inconclusive = no clear call, values can overlap the other calls; inactive = below that.

COc1cccc(-c2nnn(CCC(=O)O)n2)c1	BoNT-A LC inh2 inconclusive, Bead autofluor 19600
COC(=O)[C@]12CCCCC=C1N(Cc1ccccc1)C(=O)[C@H](CC(=O)NCC13CC4CC(CC(C4)C1)C3)C2	none (no result: MazF activator)
O=C1OCC/C1=C\NCCCCCCCCN/C=C1\CCOC1=O	none
COc1cc([N+](=O)[O-])ccc1NC(=O)Nn1cnnc1	none
CC(NC(=O)CN(C)S(=O)(=O)c1cccc2nsnc12)c1ccccc1 (stereo unspecified)	MazF activator 97
CCOc1ccc(N2C(=O)c3cccnc3C2=O)cc1	Bead autofluor 19193
COc1cc(/C=C2\SC(=S)N(C(C(=O)O)c3ccccc3)C2=O)cc(OC)c1OC (stereo unspecified)	none
CCn1c(SCc2cccc(C)c2)nnc1-c1ccccc1	BoNT-A LC inh2 inconclusive, Bead autofluor 23697
Cc1c(C(=O)NCc2ccc(F)cc2)sc(=O)n1Cc1ccccc1	none (no result: MazF activator)
CCOc1ccc(C(CC(=O)O)NC(=O)C23CC4CC(CC(C4)C2)C3)cc1 (stereo unspecified)	Bead autofluor 21930
C[C@H]1CN([C@@H](C)CO)C(=O)CCCn2nncc2CO[C@H]1CN(C)C(=O)NC1CCCCC1	none
COc1ccc(Cl)cc1NC(=O)Nc1ccc(Br)cn1	BoNT-A LC inh2 inconclusive, Bead autofluor 17461
CCOC(=O)C1(C)CCCN(C(=O)c2ccc(F)cc2Cl)C1 (stereo unspecified)	none (no result: MazF activator)
CC(C)NC(=O)CC1OC(=O)c2ccccc21 (stereo unspecified)	Bead autofluor 23103
CCCNC(=O)c1noc2c1CCc1ccccc1-2	none
O=C(Nc1cc(C(F)(F)F)ccc1N1CCCCC1)C1=COCCO1	none
O=C(CSc1nnc2ncccn12)N1CCCCCC1	Bead autofluor 23133
CCOC(=O)[C@]12CCCC=C1N(Cc1cccc3ccccc13)C(=O)[C@H](CC(=O)N1CCC(c3ccccc3)CC1)C2	none (no result: MazF activator)
Cc1cc(C(=O)COC(=O)C2=COCCO2)c(C)n1-c1ccccc1	none
Clc1ccc(-c2cnc3n2CCC3)cc1	BoNT-A LC inh2 inconclusive, Bead autofluor 21764
Cc1cc(F)ccc1-c1cc(C(=O)NC(C)C)[nH]n1	none (no result: MazF activator)
COc1ccc(OCCNC(=O)C2(C)CCN2Cc2ccc3ccccc3c2)cc1 (stereo unspecified)	none (no result: MazF activator)
CCCCc1ccc(S(=O)(=O)NC(=O)C2(C)CCN2C(=O)CC2CC2)cc1 (stereo unspecified)	none (no result: MazF activator)
O=C(NCCCN1CCOCC1)c1ccc(CNS(=O)(=O)c2ccc(F)cc2)cc1	BoNT-A LC inh2 inconclusive, Bead autofluor 16290
O=C(CCNS(=O)(=O)c1cccc2nsnc12)N1CC(=O)N(CCc2ccccc2)C(=O)C1	BoNT-A LC inh2 inconclusive, Bead autofluor 21566
Cc1cccc(S(=O)(=O)NC(=O)C2(C)CCN2C(=O)c2c(C)noc2C)c1 (stereo unspecified)	none (no result: MazF activator)
CCOC(=O)CSc1nc2ccccc2n1CC(=O)NC(C)(C)C	Bead autofluor 21055
Cc1ccc(C(=O)Nc2ccc(S(=O)(=O)N3CCc4ccccc43)cc2)o1	BoNT-A LC inh2 inconclusive, Bead autofluor 23775
O=C(Nc1ncn[nH]1)c1ccc(Cl)c(S(=O)(=O)N2CCCCCC2)c1	Bead autofluor 16856
Cc1cccc(C)c1NC(=O)CN(C)C(=O)CN1C(=O)NC2(CCCC2)C1=O	none
CN(CC(=O)NCC(c1ccco1)N1CCCCC1)S(=O)(=O)c1ccc(Cl)cc1 (stereo unspecified)	none
COC(=O)[C@]12CCCCC=C1N(Cc1cccc3ccccc13)C(=O)[C@H](CC(=O)NCc1ccc(C)o1)C2	none (no result: MazF activator)
CCCCn1c(O)c(C(CC)=NCCCN(C)C)c(=O)[nH]c1=O	Bead autofluor 16159
CCC(Oc1ccccc1)C(=O)Nc1ccc(S(=O)(=O)NCC2CCCO2)cc1 (stereo unspecified)	Bead autofluor 20336
CN(C(=O)CN1CCC(NC(=O)c2ccccc2Br)CC1)C1CCCCC1	none
COC(=O)C1=C(C)NC(=O)CC1c1ccc(C(=O)OC)cc1 (stereo unspecified)	none
Nc1ccn(C2OC(COP(=O)(O)O)C(O)C2O)c(=O)n1 (stereo unspecified)	none
Nc1c(C(=O)NCc2ccccc2)c2nc3ccccc3nc2n1CCCN1CCOCC1	none
COCCNC(=O)C1(C)CCN(C(=O)COc2ccc(Cl)cc2Cl)C1 (stereo unspecified)	none (no result: MazF activator)
O=C(c1ccccc1)c1ccc2nc(-c3ccco3)c(-c3ccco3)nc2c1	BoNT-A LC inh2 42
O=C(NC1(C(F)(F)F)Oc2ccc(Cl)cc2O1)N1CCC2(CC1)OCCO2 (stereo unspecified)	none
Cc1nc2ccccc2c(=O)n1-c1nccs1	none (no result: MazF activator)
Cc1ccc(-c2[nH]nc(N)c2N=Nc2cccc(Cl)c2C)cc1	none
COc1cc(C(=O)Nc2ccc(S(=O)(=O)NC(C)C)cc2)cc(OC)c1OC	Bead autofluor 16279
c1ccc(N=C2SCCCS2)cc1	none
O=[N+]([O-])c1ccc(/C=N/n2c(CO)nc3ccccc32)s1	MazF activator 99.2
CCN1C(=S)SC(=O)C1=C1C=C(C)OC(C)=C1	MazF activator active, Bead autofluor inconclusive
O=C(c1ccc(NS(=O)(=O)c2ccc(Cl)c(Cl)c2)cc1)N1CCOCC1	none
O=C(COc1ccc(Cl)cc1Cl)NNC(=S)Nc1ccc(F)cc1	Bead autofluor 16581
COC(=O)c1cccc(NC(=O)CSc2nc(=O)cc(N)n2-c2ccccc2)c1	Bead autofluor 16937
OC(c1ccc(F)c(F)c1)c1nc(-c2cccc3cccnc23)cs1 (stereo unspecified)	none (no result: MazF activator)
CC(C)[C@H](NC(=O)c1ccccc1)C(=O)NC1=NCCS1	none
O=C1NC[C@@H](CCCCN2CCN(CCc3ccccc3)C(=O)C2=O)N(CCC2CCCCC2)C1=O	none (no result: MazF activator)
Cc1ccccc1CN1CCNC1=O	Bead autofluor 19805
CCOc1cc(NS(=O)(=O)c2ccc(OC)cc2)c(OCC)cc1NC(=O)c1ccco1	Bead autofluor 22748
CC(CN1CCCCC1)OC(=O)/C=C/c1ccccc1 (stereo unspecified)	BoNT-F LC inh 36.2
C=CC[C@H](CC(=O)OC(C)(C)C)C(=O)OC[C@H]1CCCN1C(=O)[C@@H](CC=C)CC(=O)N(CCO)Cc1ccccc1	none
CCCCC(=O)Nc1cccc(NC(=O)c2ccc(Br)o2)c1	Bead autofluor 16352
O=C(Nc1ccon1)c1cc2c(s1)CCCCCC2	BoNT-A LC inh2 inconclusive, Bead autofluor 16721
CCc1nc2c(OCc3ccccc3)cccn2c1N(C)C(C)=O	none (no result: MazF activator)
CCCCCn1c(=NC(C)=O)c(C#N)cc2c(=O)n3ccccc3nc21	Bead autofluor 23665
COc1ccccc1CNC(=O)c1ccc2nc(C)c(N(C)Cc3ccc(NC(C)=O)cc3)n2c1	none (no result: MazF activator)
CCOc1cc(S(=O)(=O)NCc2ccc(OC)cc2)c(OCC)cc1-n1cnnn1	BoNT-A LC inh2 inconclusive, Bead autofluor 23322
O=S1(=O)CCN(Cc2ccncc2)CC1	none
Cc1nn2c(c1-c1ccc(Cl)cc1)N=C(c1ccco1)CC2c1ccccc1 (stereo unspecified)	Bead autofluor 22364
CN(Cc1ccccc1)C(=O)c1cccc(NC(=O)Cc2ccc(NC(=O)C3CCN(C(=O)C4CCC4)CC3)cc2)c1	none
C=CCOc1ccccc1/C=N/O	BoNT-A LC inh2 inconclusive, Bead autofluor 24314
Cc1ccc(S(=O)(=O)N2CCN(C(=O)COC(=O)COc3ccccc3C(C)C)CC2)c(C)c1	none
O=C1Nc2cccc3c2N(CCC3)C2=C1CCC2	none
COCCOC(=O)c1c(C)oc2ccc(O)c(CN3CCC(C)CC3)c12 (tested in a mixture with another compound)	none
CC(=O)N(Nc1ccccc1)c1ccccc1	BoNT-F LC inh 35
COc1ccc2[nH]c3c(c2c1)CCN1C(=O)C(CC(=O)NCc2cccc(C(F)(F)F)c2)C[C@H](C(=O)N(C(C)C)C(C)C)[C@@]31C (stereo partly specified)	none
COc1cc(Cl)c(C)cc1NC(=O)CSc1ccc(C)cc1	Bead autofluor 23633
